Growth data for 12 molecules are collected here from PubChem BioAssay (NCI).

Some test systems named below: SK-MEL-2 melanoma; EKVX NSCLC; SN12C renal; UO-31 renal; TK-10 renal; ACHN renal; CAKI-1 renal; A498 renal; CCRF-CEM leukemia; MOLT-4 leukemia.
Common to all, as to experiment: NCI-60 one-dose screen, 48 h (100 = growth as untreated, 0 = no growth, -100 = all killed)
Conditions in all cases: 10 µM unless noted

The panel holds about 83,000 compounds, 20% with a hit somewhere; the sample as a whole holds those more often.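 Values shown are percent growth following 48 h exposure of cells in 96-well plates to a single concentration of compound; below 10 was considered active.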 Values without a mark were called inactive. Activity calls are given as the source filed them.

As to `CC(/C=C1\SC(=S)N(CCCC(=O)NC(CC(C)C)C(=O)O)C1=O)=C\c1ccccc1` (stereo not given), the growth in the assay with SK-MEL-2 melanoma was 101%; in the assay on EKVX NSCLC, 101%; with SN12C renal, 90.2%; in the assay with UO-31 renal, 64.4%; with TK-10 renal, 131%; with ACHN renal it was 54.1%. Also, the growth with CAKI-1 renal was 79.5%; in the assay with A498 renal it was 145%; with CCRF-CEM leukemia it was 89.7%; in the assay on MOLT-4 leukemia, 54.9%.
For `COc1c(F)ccc(C(=O)Nc2ccc3nc(NC(=O)C4CCCN(S(=O)(=O)c5cccc(Cl)c5)C4)sc3c2)c1F` (stereo not given), the growth with SK-MEL-2 melanoma is 88.5%; in the assay on EKVX NSCLC, 92.8%; in the assay with SN12C renal it was 84.3%; in the assay with UO-31 renal, 75.2%; with TK-10 renal, 118%; in the assay on ACHN renal it was 82.4%. Also, the growth in the assay on CAKI-1 renal was 74.4%; with A498 renal, 113%; with CCRF-CEM leukemia, 85.3%; with MOLT-4 leukemia, 42.8%.
In the case of `C#CCOc1ccc(/C=N/Nc2nc(-c3ccc(Cl)cc3)cs2)cc1OC`, the growth is 38% in the assay with SK-MEL-2 melanoma; 59.5% in the assay with EKVX NSCLC; 67.7% in the assay with SN12C renal; 52.5% with UO-31 renal; 131% in the assay on TK-10 renal; 68.6% in the assay with ACHN renal. Besides, the growth in the assay on CAKI-1 renal was 52.6%; with A498 renal it was 69.8%; with CCRF-CEM leukemia, 36.2%; with MOLT-4 leukemia, 21.7%.
As to `COc1c(F)ccc(C(=O)Nc2ccc3nc(NC(=O)C4CCCN(S(=O)(=O)c5cccc(Br)c5)C4)sc3c2)c1F` (stereo not given), the growth is 94.9% with SK-MEL-2 melanoma; 90.9% with EKVX NSCLC; 88.4% in the assay with SN12C renal; 79.3% in the assay on UO-31 renal; 118% in the assay on TK-10 renal; 82.9% with ACHN renal. Further, the growth is 76.4% in the assay with CAKI-1 renal, 112% with A498 renal, 89.5% in the assay with CCRF-CEM leukemia and 49.3% in the assay with MOLT-4 leukemia.
On to `Cc1ccc([C@H]2C(C(=O)c3ccc(Cl)cc3)C3(N[C@@H]2c2ccccc2)C(=O)Nc2ccc(Cl)cc23)cc1` (stereo not given in full), for which the growth with SK-MEL-2 melanoma is 49.9%; in the assay on EKVX NSCLC, 59.8%; in the assay with SN12C renal, -1.19% (active); in the assay on UO-31 renal, 31.2%; in the assay with TK-10 renal, 65.7%; in the assay on ACHN renal it was 38.7%. For the same molecule, the growth was 39.1% with CAKI-1 renal, 94% with A498 renal, 66.3% in the assay on CCRF-CEM leukemia and 3.24% (active) with MOLT-4 leukemia.
For the molecule `S=c1c2ccccc2nc2n1CCc1c-2[nH]c2ccccc12`, the growth was 72.9% in the assay with SK-MEL-2 melanoma; 50.6% with EKVX NSCLC; 60.9% in the assay on SN12C renal; 56.8% in the assay on UO-31 renal; 69% in the assay with TK-10 renal; 42.4% with ACHN renal. Also, the growth with CAKI-1 renal was 36.6%; with A498 renal, 112%; in the assay with CCRF-CEM leukemia it was 96.2%; with MOLT-4 leukemia, 74.1%.
For `O=C(/C=C/Nc1ccc2oc(=O)ccc2c1)c1cc2cc(Br)ccc2oc1=O`, the growth is 107% in the assay with SK-MEL-2 melanoma; 105% in the assay on EKVX NSCLC; 102% in the assay on SN12C renal; 81.4% in the assay with UO-31 renal; 124% with TK-10 renal; 107% with ACHN renal. In addition, the growth in the assay with CAKI-1 renal is 92.5%; in the assay with A498 renal it was 144%; in the assay with CCRF-CEM leukemia, 120%; in the assay with MOLT-4 leukemia, 115%.
As to `N#Cc1cnn(C(=O)c2ccccc2Br)c1NC(=O)c1ccc(Br)cc1Cl`, the growth in the assay with SK-MEL-2 melanoma is 111%; in the assay on EKVX NSCLC, 100%; in the assay on SN12C renal, 104%; in the assay with UO-31 renal it was 85.9%; with TK-10 renal, 101%; in the assay with ACHN renal it was 103%. For the same molecule, the growth is 94.5% with CAKI-1 renal, 106% with A498 renal, 94.5% with CCRF-CEM leukemia and 99.9% in the assay with MOLT-4 leukemia.
With `COc1cc(/C=C/C(=O)c2ccccc2)ccc1Oc1nc(Nc2ccc(F)cc2)nc(N(C)C)n1`, the growth with SK-MEL-2 melanoma is -38% (active); in the assay on EKVX NSCLC, 38.6%; with SN12C renal, -5.73% (active); in the assay on UO-31 renal, 27.3%; with TK-10 renal, 89.8%; with ACHN renal, -4.12% (active). Further, the growth was 37.5% with CAKI-1 renal, 48.8% with A498 renal, 9.17% (active) in the assay on CCRF-CEM leukemia and 7.1% (active) with MOLT-4 leukemia.
Regarding `COc1cccc(-c2c(C#N)c(-c3ccc(Cl)cc3)nc3n[nH]c(-c4ccc(Cl)cc4)c23)c1`, the growth is 53.1% in the assay on SK-MEL-2 melanoma; 33.9% with EKVX NSCLC; 44.8% in the assay with SN12C renal; 35.2% in the assay with UO-31 renal; 71.8% in the assay with TK-10 renal; 56.2% with ACHN renal. Moreover, the growth is 39.1% with CAKI-1 renal, 100% with A498 renal, 23.7% in the assay on CCRF-CEM leukemia and 2.7% (active) with MOLT-4 leukemia.
In the case of `C=C1CC[C@@H]2[C@]3(C)COC(c4cn(-c5ccccc5)nc4-c4cccc([N+](=O)[O-])c4)O[C@@H]3CC[C@@]2(C)[C@@H]1C/C=C1/C(=O)OC[C@H]1O` (stereo not given in full), the growth in the assay on SK-MEL-2 melanoma is -45.2% (active); with EKVX NSCLC it was -0.625% (active); in the assay on SN12C renal it was 3.71% (active); in the assay with UO-31 renal, 12.2%; with TK-10 renal it was 36.9%; in the assay on ACHN renal, -74.5% (active). Besides, the growth is 38.7% in the assay with CAKI-1 renal, 105% with A498 renal, -1.81% (active) in the assay with CCRF-CEM leukemia and -3.81% (active) in the assay on MOLT-4 leukemia.
`CC(=O)c1c(N)c(C#N)cn1-c1ccc(Cl)cc1Cl`: the growth in the assay on SK-MEL-2 melanoma was 90.4%; with EKVX NSCLC, 93.8%; with SN12C renal, 100%; in the assay on UO-31 renal, 68.4%; with TK-10 renal it was 160%; in the assay on ACHN renal, 102%. Moreover, the growth is 97.1% in the assay with CAKI-1 renal, 112% in the assay on A498 renal, 99.3% in the assay on CCRF-CEM leukemia and 102% with MOLT-4 leukemia.
